Records with an inconclusive call do not appear. Calls of active or inactive are those of the source. Unless noted, calls follow the shape of the dose curve; as a rule, active = well fitted curve in the direction sought with a large enough effect; inconclusive = small, poorly fitted or top-dose-only effect, or another doubt; inactive = no such curve, though single readings can be large; an effect the other way counts as inactive or inconclusive.
Legend:
[1] = molecular target: Glucocorticoid receptor (Homo sapiens) (UniProt P04150); assay: qHTS assay for small molecule antagonists of glucocorticoid receptor signaling (AID 588533; active = well fitted inhibition curve with a large enough effect in the signal ratio, with a control signal flat, not every such curve was filed as active; the % refers to the signal ratio;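 also: cells stimulated with 2 nM dexamethasone as agonist; % is scaled to controls: 0 for no effect and ±100 for the full control effect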)
Sequence of Glucocorticoid receptor (Homo sapiens) (P04150 whole entry, looked up): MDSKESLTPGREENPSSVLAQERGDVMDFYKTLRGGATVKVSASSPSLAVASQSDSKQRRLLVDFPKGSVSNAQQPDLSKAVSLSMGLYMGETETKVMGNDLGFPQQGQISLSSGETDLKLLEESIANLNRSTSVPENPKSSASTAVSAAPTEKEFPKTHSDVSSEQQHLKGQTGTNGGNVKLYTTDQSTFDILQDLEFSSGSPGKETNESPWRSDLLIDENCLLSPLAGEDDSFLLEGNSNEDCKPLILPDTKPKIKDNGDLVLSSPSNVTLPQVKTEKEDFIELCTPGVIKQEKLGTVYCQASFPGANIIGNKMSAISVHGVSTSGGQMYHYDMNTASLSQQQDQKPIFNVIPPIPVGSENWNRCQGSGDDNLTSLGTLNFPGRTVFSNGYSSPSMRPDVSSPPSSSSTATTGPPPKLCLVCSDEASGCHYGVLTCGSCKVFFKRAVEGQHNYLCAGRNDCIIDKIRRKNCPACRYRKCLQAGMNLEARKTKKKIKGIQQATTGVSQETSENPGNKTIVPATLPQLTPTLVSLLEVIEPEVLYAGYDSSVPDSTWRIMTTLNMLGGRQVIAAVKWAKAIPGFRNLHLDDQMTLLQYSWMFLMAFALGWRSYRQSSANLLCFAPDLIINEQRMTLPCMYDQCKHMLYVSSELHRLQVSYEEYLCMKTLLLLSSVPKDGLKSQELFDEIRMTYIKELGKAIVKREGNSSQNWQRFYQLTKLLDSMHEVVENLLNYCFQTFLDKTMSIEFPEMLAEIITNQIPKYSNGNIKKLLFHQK
In short: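 Antagonist-mode qHTS: compound titrations added to GRE-bla HeLa cells, then dexamethasone 2 nM final; 18 h, 37 C. CCF4 FRET fluorescence normalized to dexamethasone and DMSO; IC50 from Hill fit.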

[2] = molecular target: Peroxisome proliferator-activated receptor gamma (Homo sapiens) (UniProt P37231); assay: qHTS assay for small molecule agonists of peroxisome proliferator-activated receptor gamma signaling (AID 588536; active = well fitted curve in the direction sought with a large enough effect in the signal ratio, with a control signal flat, not every such curve was filed as active; the % refers to the signal ratio;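 also: 0% = DMSO basal wells and 100% = rosiglitazone at 2 µM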)
Sequence of Peroxisome proliferator-activated receptor gamma (Homo sapiens) (P37231 whole entry, looked up): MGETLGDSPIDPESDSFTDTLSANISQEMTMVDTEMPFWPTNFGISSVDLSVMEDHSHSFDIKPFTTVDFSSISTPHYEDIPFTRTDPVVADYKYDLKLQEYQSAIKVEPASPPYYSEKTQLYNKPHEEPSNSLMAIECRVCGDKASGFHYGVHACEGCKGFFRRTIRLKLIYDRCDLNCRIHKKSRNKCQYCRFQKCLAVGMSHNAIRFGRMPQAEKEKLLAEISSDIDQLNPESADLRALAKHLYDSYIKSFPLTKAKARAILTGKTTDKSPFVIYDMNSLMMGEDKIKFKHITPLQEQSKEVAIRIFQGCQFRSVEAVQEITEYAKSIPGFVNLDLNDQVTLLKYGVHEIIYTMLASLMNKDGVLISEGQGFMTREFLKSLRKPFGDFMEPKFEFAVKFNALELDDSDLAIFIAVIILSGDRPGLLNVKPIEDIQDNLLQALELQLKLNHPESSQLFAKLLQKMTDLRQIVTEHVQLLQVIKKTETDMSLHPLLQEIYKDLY
In short: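 Ratiometric blue/green fluorescence (405 nm excitation; 460 and 530 nm emission) from CCF4-loaded HEK293 reporter cells serves as signal. Exposure to test compounds lasts 16 h at 37 C in medium containing 1% charcoal/dextran-treated serum.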

[3] = molecular target: Peroxisome proliferator-activated receptor gamma (Homo sapiens) (UniProt P37231); assay: qHTS assay for small molecule antagonists of peroxisome proliferator-activated receptor gamma signaling (AID 588537; active = well fitted inhibition curve with a large enough effect in the signal ratio, with a control signal flat, not every such curve was filed as active; the % refers to the signal ratio;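 also: reporter cells co-stimulated with 50 nM rosiglitazone agonist during compound treatment; % of control where 0% means no effect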)
In short: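 Inhibitors of agonist-stimulated UAS-bla reporter activity were sought in HEK293 cells; rosiglitazone (50 nM) defined full signal and DMSO baseline. Curves fitted to Hill model gave IC50 and efficacy.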

[4] = molecular target: Vitamin D3 receptor (Homo sapiens) (UniProt P11473); assay: qHTS assay for small molecule antagonists of vitamin D receptor signaling (AID 588541; calls by dose curve;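 also: receptor activated by calcitriol during compound treatment; % is scaled to controls: 0 for no effect and ±100 for the full control effect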)
Sequence of Vitamin D3 receptor (Homo sapiens) (P11473 whole entry, looked up): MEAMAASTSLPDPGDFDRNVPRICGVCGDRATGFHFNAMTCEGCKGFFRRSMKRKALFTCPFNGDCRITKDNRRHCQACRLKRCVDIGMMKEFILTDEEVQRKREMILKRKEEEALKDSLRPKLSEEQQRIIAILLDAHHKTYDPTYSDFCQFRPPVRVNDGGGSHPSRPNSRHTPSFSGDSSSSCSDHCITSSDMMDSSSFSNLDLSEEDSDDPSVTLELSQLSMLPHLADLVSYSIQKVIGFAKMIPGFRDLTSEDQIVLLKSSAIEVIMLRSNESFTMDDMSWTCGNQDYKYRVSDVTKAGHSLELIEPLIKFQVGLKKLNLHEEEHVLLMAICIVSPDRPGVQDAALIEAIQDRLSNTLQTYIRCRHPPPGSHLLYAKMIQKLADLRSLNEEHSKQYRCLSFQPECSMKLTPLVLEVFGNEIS
In short: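 Antagonist-mode beta-lactamase reporter assay: HEK293T VDR-UAS-bla cells were exposed to titrated compound alongside 1-alpha,25-dihydroxyvitamin D3 at 3 nM final for 16 h. Values were normalized to the 50 nM agonist control and DMSO basal, with IC50 and efficacy from Hill equation fits.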

[5] = qHTS assay for small molecule agonists of retinoid X receptor alpha signaling (AID 588544; calls by dose curve;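 as to activation: 0% = DMSO basal wells and 100% = reference agonist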); settings: HEK293T RXRa-UAS-bla, beta-lactamase reporter, 18 h; 530 nm emission
[6] = molecular target: Retinoic acid receptor RXR-alpha (Homo sapiens) (UniProt P19793); assay: as above
Sequence of Retinoic acid receptor RXR-alpha (Homo sapiens) (P19793 whole entry, looked up): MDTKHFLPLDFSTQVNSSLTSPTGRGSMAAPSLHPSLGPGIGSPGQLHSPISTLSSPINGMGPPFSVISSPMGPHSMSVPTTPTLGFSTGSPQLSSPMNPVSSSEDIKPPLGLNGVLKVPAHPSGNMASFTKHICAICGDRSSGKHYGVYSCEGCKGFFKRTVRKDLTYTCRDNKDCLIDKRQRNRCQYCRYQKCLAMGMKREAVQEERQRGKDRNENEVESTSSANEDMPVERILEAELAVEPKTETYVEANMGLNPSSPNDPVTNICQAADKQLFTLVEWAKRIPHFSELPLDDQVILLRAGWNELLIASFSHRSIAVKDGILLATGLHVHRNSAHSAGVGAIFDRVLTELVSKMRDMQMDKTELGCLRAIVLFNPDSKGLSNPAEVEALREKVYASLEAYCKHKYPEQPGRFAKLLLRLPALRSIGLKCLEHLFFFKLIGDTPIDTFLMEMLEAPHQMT

[7] = qHTS assay for small molecule antagonists of retinoid X receptor alpha signaling (AID 588546; active = well fitted inhibition curve with a large enough effect in the signal ratio, with a control signal flat, not every such curve was filed as active; the % refers to the signal ratio;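 also: cells stimulated with 9-cis-retinoic acid as agonist; % is scaled to controls: 0 for no effect and ±100 for the full control effect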); settings: HEK293T RXRa-UAS-bla, beta-lactamase ratio, antagonist mode; measured here: W530 green channel, cytotoxicity proxy
In short: (§1)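 Beta-lactamase reporter inhibition, read as CCF4 fluorescence ratio (ex 405, em 460/530 nm) after 2 h at RT. HEK293T UAS-bla cells, 2500/well, were stimulated with 9-cis-RA at 500 or 100 nM final alongside test compound for 18 h at 37 C.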

[8] = molecular target: Retinoic acid receptor RXR-alpha (Homo sapiens) (UniProt P19793); assay: as above; settings: HEK293T RXRa-UAS-bla, beta-lactamase ratio, antagonist mode
In short: as §1

[9] = qHTS assay for small molecule agonists of the antioxidant response element (ARE) signaling pathway (AID 651741; active = well fitted activation curve with a large enough effect in the signal ratio; the % refers to the signal ratio; also: potency is read from the fitted curve at half-maximal effect)
In short: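 Seeding 2,000 ARE-bla HepG2 cells per well preceded a 5 h incubation at 37 C/5% CO2 and a 16 h compound exposure at 37 C. Beta-lactamase reporter activity was then quantified by fluorescence after 2 h with LiveBLAzer B/G FRET substrate.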

[10] = qHTS assay for environmental chemicals that activate the Aryl hydrocarbon Receptor (AhR) signaling pathway (AID 651777); settings: 1A2-DRE human hepatoma cells, luciferase, 24 h; activation: stronger effect = higher value; also: potency is read from the fitted curve at half-maximal effect; nearly all actives have a fitted effect of over 15% in size
In short: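 Following a 24 hr incubation with test chemicals at 37 C and 5% CO2, 1A2-DRE human hepatoma cells received One-Glo reagent; after 30 min at room temperature, luciferase output reflected CYP1A2 induction via AhR.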

[11] = molecular target: Peroxisome proliferator-activated receptor alpha (Homo sapiens) (UniProt Q07869); assay: qHTS assay for small molecule agonists of the peroxisome proliferator-activated receptor alpha (PPARalpha) signaling pathway (AID 651778); settings: PathHunter PPARalpha complementation, chemiluminescence, 6 h; stronger effect = higher value; also: % of control where 0% means no effect
Sequence of Peroxisome proliferator-activated receptor alpha (Homo sapiens) (Q07869 whole entry, looked up): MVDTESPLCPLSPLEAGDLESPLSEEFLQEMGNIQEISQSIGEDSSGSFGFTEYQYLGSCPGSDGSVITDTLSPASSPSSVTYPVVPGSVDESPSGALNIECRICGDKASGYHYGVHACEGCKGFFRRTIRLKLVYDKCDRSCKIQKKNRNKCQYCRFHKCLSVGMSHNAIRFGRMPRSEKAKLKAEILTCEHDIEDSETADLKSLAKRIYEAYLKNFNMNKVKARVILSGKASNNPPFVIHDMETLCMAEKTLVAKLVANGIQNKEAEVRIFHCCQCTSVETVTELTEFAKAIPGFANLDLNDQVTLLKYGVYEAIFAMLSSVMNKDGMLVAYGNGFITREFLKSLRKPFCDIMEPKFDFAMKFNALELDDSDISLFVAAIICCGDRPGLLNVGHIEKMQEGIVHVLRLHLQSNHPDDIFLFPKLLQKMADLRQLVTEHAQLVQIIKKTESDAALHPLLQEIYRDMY
In short: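 Chemiluminescence from complemented enzyme reported PPARalpha activation in cells after 6 hr of compound treatment at 37 C. The detection reagent was incubated for 60 min at room temperature, and compounds were scored as agonists.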

[12] = qHTS assay for small molecule agonists of the antioxidant response element (ARE) signaling pathway measured by Nrf2-dependant transcriptional activity - cell viability counter screen (AID 720653; active = well fitted curve in the direction sought with a large enough effect in the repeat runs; an effect the other way counts as inactive or inconclusive; also: % is scaled to controls: 0 for no effect and ±100 for the full control effect); settings: ARE-bla HepG2 viability, CellTiter-Glo ATP luminescence, 16 h; max response: stronger effect = lower value
In short: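 Cytotoxicity counter screen: intracellular ATP quantified by CellTiter-Glo luminescence in the same ARE-bla HepG2 plates, after 16 h compound exposure and a 2 h beta-lactamase substrate step.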

[13] = qHTS assay for cell viability of HEK293 cells (AID 743288); settings: ATP luminescence (CellTiter-Glo), 18 h; max response: stronger effect = lower value; also: % is scaled to controls: 0 for no effect and ±100 for the full control effect; nearly all actives have a fitted effect of over 50% in size
In short: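 Luminescent ATP quantitation served as the viability read-out. Cells (parental HEK293, 2,000/well) received compounds after at least 5 h at 37 C and were exposed for 18 h before a 30 min room-temperature reagent step.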

[14] = qHTS assay for cell viability of the p53RE-bla HCT-116 cell line (AID 743292); also: % is scaled to controls: 0 for no effect and ±100 for the full control effect; nearly all actives have a fitted effect of over 55% in size
In short: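 After plating at 4,000 cells per well and a 5 h rest at 37 C, HCT-116 cells carrying p53RE-bla received test chemicals in DMSO. Sixteen hours later at 37 C, CellTiter-Glo was added and luminescence recorded following 30 min at room temperature.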

[15] = qHTS profiling of the MIPE4 collection as inhibitors of Plasmodium falciparum (3D7) proliferation (AID 743344; call rule not given here;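 also: scaled between DMSO vehicle wells and 0.29 µM artemisinin as full inhibition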); settings: P. falciparum 3D7 in erythrocytes, SYBR Green DNA fluorescence, 72 h; at 28.5 µM (top of the series) unless noted
In short: (§2)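 Erythrocytes infected with P. falciparum (0.3% parasitemia, 2.5% hematocrit) incubated with compounds 72 h at 37 C, 5% CO2. Lysis with saponin/Triton buffer containing SYBR Green I, overnight at room temperature in the dark; DNA fluorescence (485/535 nm) normalised to 0.29 uM artemisinin and DMSO.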

[16] = qHTS profiling of the MIPE4 collection as inhibitors of Plasmodium falciparum (DD2) proliferation (Rep 2) (AID 743346; call rule not given here); settings: P. falciparum Dd2 in erythrocytes, SYBR Green DNA, 72 h; at 28.5 µM (top of the series) unless noted
In short: as §2

[17] = qHTS profiling of the MIPE4 collection as inhibitors of Plasmodium falciparum (HB3) proliferation (AID 743347; call rule not given here;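 also: plate controls were DMSO vehicle wells for no effect and artemisinin wells for full effect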); settings: P. falciparum HB3 in erythrocytes, SYBR Green DNA, 72 h; at 28.5 µM (top of the series) unless noted
In short: as §2

[18] = molecular target: Lysosomal alpha-glucosidase (Homo sapiens) (UniProt P10253); assay: Confirmation of Inhibitors and Activators of Purified Human alpha-Glucosidase (AID 2115; active = well fitted curve in either direction with a large enough effect)
In short: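 Purified human enzyme (4 nM) with 4-methylumbelliferyl-alpha-D-glucopyranoside (400 uM), compounds up to 77 uM, in citrate/phosphate buffer pH 5.0 with 0.005% Tween-20. After 20 min at RT, stopped at pH 10; fluorescence ex 365/em 440 nm; AC50 from Hill fits.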

[19] = qHTS Assay for Identification of Small Molecule Antagonists for Thrombopoietin (TPO) Signaling Pathway (AID 918); settings: TPO-dependent cell signaling reporter, antagonist mode; also: potency is read from the fitted curve at half-maximal effect; nearly all actives have a fitted effect of over 60% in size
In short: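 Murine Ba/F3 cells stably expressing human TPO receptor and a Glycoprotein IIb promoter–luciferase reporter were IL-3-starved overnight, treated with compounds plus TPO (26 pM final, its EC50) for 24 hrs at 37 C, then read by luminescence.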

[20] = Confirmatory screen GU Rhodamine qHTS for Zika virus inhibitors qHTS (AID 1347157);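 also: plate controls were no-inhibitor wells for no effect and no-enzyme wells for full effect; nearly all actives have a fitted effect of over 70% in size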
In short: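 Percent inhibition came from the 15-min rise in Rhodamine110 fluorescence (1.5 microM substrate, ~15% conversion), normalized to no-inhibitor and no-enzyme wells and Hill-fitted. Unlinked protease, 25 nM, pH 8.0 Tris buffer; compounds up to 114 microM, 15-min preincubation.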

Compound: Cc1ccc2cc3c(ccc4ccccc43)c3c2c1CC3
- Potency [1]: inactive
- outcome [2]: inactive
- Potency [3]: inactive
- outcome [4]: inactive
- max response [5]: 0.698%
- outcome [6]: inactive
- max response [7]: 24.7%
- max response [8]: -30.8% (inactive)
- Potency [9]: 2.17 µM (active)
- Potency [10]: 8.91 µM (active)
- max response [11]: -0.967% (inactive)
- max response [12]: -7.15% (inactive)
- max response [13]: -7.81% (inactive)
- outcome [14]: inactive

Compound: Cc1ncc(C[n+]2csc(CCO)c2C)c(=O)[nH]1
- parasite growth, % of DMSO control [15]: 96.7%
- parasite growth, % of control (lower = inhibition) [16]: 113%
- growth, % of control [17]: 73.2%

Compound: O[C@H]1[C@H](O)[C@@H](O)CN2CC[C@H](O)[C@H]12
- outcome [18]: inactive

Compound: C=CCN1CC[C@@]23c4c5ccc(O)c4O[C@H]2/C(=N\N=C2/CC[C@@]4(O)[C@H]6Cc7ccc(O)c8c7[C@@]4(CCN6CC=C)[C@@H]2O8)CC[C@]3(O)[C@@H]1C5
- Potency [19]: 12.6 µM (active)

Compound: O=C(O)c1ccccc1-c1c2cc(Br)c(=O)cc-2oc2[c]([Hg])c(O)c(Br)cc12
- Potency [20]: inactive

Source: PubChem BioAssay (NCATS)
